# Screens (PubChem)
# ADAM10 inh = inhibitors of human ADAM10; O14672; 370,000 compounds, 0.62% hits; AID 720582; recombinant ADAM10, EDANS/DABCYL FRET peptide cleavage, 3 h; inhibition, % at 7 µM;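 active = inhibition above a per-campaign cutoff equal to the mean of compounds falling between control-based bounds plus 3 SD, cut at about 20% in these data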
# Target sequence (O14672 214-748 limits assumed): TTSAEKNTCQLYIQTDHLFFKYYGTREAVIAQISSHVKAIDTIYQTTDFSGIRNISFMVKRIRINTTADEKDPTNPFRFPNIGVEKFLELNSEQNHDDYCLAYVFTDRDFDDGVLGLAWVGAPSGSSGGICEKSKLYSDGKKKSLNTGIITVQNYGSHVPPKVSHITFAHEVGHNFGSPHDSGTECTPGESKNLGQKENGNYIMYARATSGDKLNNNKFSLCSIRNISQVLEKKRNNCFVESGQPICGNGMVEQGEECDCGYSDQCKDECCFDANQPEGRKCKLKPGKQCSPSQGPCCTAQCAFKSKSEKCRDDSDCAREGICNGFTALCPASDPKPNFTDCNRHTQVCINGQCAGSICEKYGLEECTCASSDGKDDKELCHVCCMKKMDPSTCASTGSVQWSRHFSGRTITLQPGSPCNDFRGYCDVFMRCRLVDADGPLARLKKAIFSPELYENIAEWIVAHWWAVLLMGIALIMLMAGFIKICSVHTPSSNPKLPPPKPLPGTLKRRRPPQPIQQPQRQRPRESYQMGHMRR
# V-ATPase pHluor = yeast V-ATPase proton transport regulation by pHLuorin. S. cerevisiae, pHLuorin cytosolic pH fluorescence. response, % at 10 µM. 350,000 compounds, 0.37% hits. AID 504577; in the data active = response mostly above about 7.3%, no sharp cut-off; inactive = mostly below about 5.4%; note: actives read high
# proKLK7 act = activates the human kallikrein-7 zymogen | P49862 | purified proKLK7, EDANS-DABCYL substrate fluorescence; 100% is mature enzyme control, 0% vehicle | activation, % at 7 µM | 370,000 compounds, 0.9% hits;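 active = activation above the mean of all tested compounds plus 3 SD, computed per campaign excluding outliers beyond control limits, cut at about 13% in these data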
# ADAM17 inh = inhibits human ADAM17; P78536; recombinant ADAM17, EDANS/DABCYL FRET peptide cleavage; inhibition, % at 6.95 µM; 370,000 compounds, 0.83% hits; AID 720648;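 active = inhibition above the mean of compounds lying between control limits plus 3 SD, set per campaign, cut at about 8.5% in these data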
# ADAM10 counter = inhibits human ADAM10 in ADAM17 exosite counter-screen; inhibition, % at 6.95 µM; shares compounds with ADAM17 inh; recombinant ADAM10, EDANS/DABCYL FRET peptide cleavage, 3 h; 2,900 compounds, 47% hits;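 active = mean inhibition over the triplicate runs exceeds the activity threshold set in the earlier primary screen, cut at about 20% in these data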
# ADAM17 confirm = human ADAM17 inhibition, confirmation; shares compounds with ADAM17 inh; recombinant ADAM17, EDANS/DABCYL QFRET peptide cleavage; inhibition, % at 6.95 µM; 2,900 compounds, 65% hits;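 active = mean inhibition across replicates above the hit cutoff set in the primary screen, cut at about 8.5% in these data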
# Numbers stand for hits; . = inactive; / = no result shown. Most compounds without a hit are left out; they make up all but 2.3% or so of the library.
SMILES,ADAM10 inh,V-ATPase pHluor,proKLK7 act,ADAM17 inh,ADAM10 counter,ADAM17 confirm
CCOC(=O)C1CCN(C(=O)c2cc3c(=O)n4cccc(C)c4nc3s2)CC1,.,.,.,.,/,/
COc1ccc(C)cc1NC(=O)NNC(=O)C(C)Oc1ccc([N+](=O)[O-])cc1 (stereo not given),.,.,.,9.0,.,9.0
COc1cccc(OC)c1C(=O)Nc1cccc(-c2nc3ccccc3[nH]2)c1,.,.,.,8.7,.,.
CC(C)(C)S(=O)(=O)/C(C#N)=C/c1cccn1S(=O)(=O)c1ccccc1,.,/,.,9.4,24,12
O=C(NCC(=O)N1CCN(C(c2ccccc2)c2ccccc2)CC1)c1ccccc1Br,.,.,.,12,20,12
CS(=O)(=O)NN1C(=O)c2ccccc2NC1c1cc2ccccc2nc1Cl (stereo not given),.,.,.,.,/,/
COc1cccc(C(C)(O)c2nc(-c3csc4ccccc34)cs2)c1 (stereo not given),.,/,.,9.5,33,16
O=C(COC(=O)[C@H](Cc1c[nH]c2ccccc12)NC(=O)c1ccc(Cl)cc1)Nc1ccc2c(c1)OCO2,.,.,.,13.1,35.8,19.9
CCC1CCCCN1C(=O)c1cc2c(=O)n3cccc(C)c3nc2s1 (stereo not given),/,.,/,/,/,/
Cc1cc(C)c(S(=O)(=O)Nc2ccc3c(c2)CCC3)c(C)c1,.,.,.,12.8,25.5,12.2
O=c1c(-c2ccccc2)nc2ccccc2n1C(c1ccccn1)c1nc2ccccc2[nH]1 (stereo not given),.,/,.,.,/,/
Cc1cc(C)c2nc(NNC(=O)c3ccc(S(=O)(=O)N4CCc5ccccc5C4)cc3)sc2c1,.,.,.,.,/,/
COP1(=O)CCOCC[C@H](CC(C)C)NC(=O)[C@H](CC(C)C)N1 (stereo not given in full),.,/,/,.,/,/
O=C(Nc1ccc(Nc2ccccc2)cc1)c1ccc(Cl)c([N+](=O)[O-])c1,.,.,.,8.6,27.7,18.4
c1ccc(-c2cccc(CNc3nc(-c4ccccn4)nnc3-c3ccccc3)c2)cc1,.,/,/,9.0,.,.
CCOC(=O)CCCCCC(=O)Nc1ccc2c(c1)C(=O)N([C@H](C)CO)C[C@@H](C)[C@@H](CN(C)S(=O)(=O)c1ccc(C)cc1)OCCCC[C@H](C)O2,.,/,.,.,/,/
CCc1ccc(C(=O)/C=C2\Sc3ccccc3NC2=O)cc1,.,.,.,8.8,.,10.9
COc1ccc(NC(=O)Nc2ccc3c(c2)CC(=O)N([C@H](C)CO)C[C@H](C)[C@H](CN(C)Cc2ccc(C(=O)O)cc2)O3)cc1,.,.,.,9.0,.,.
CN(C)S(=O)(=O)c1cccc(NC(=O)c2cc(-c3cccs3)nn2-c2cccc(Cl)c2)c1,.,.,.,12.5,.,11.8
CCOC(=O)c1oc2cc(O)cc(C)c2c(=O)c1-c1cscn1,.,.,.,10,.,.
COc1ccc(NC(=O)C(OC(=O)c2ccc([N+](=O)[O-])o2)c2ccccc2)cc1Cl (stereo not given),.,.,.,9.8,24.9,11.7
CCCCC[C@H](C)N1C[C@@H](COCc2ccccc2)Oc2cc(N3CC[C@@H](O)C3)ccc2S1(=O)=O,.,/,.,.,/,/
O=C(Cc1cn(Cc2ccccc2)c2ccccc12)Nc1ccc(Nc2cccnc2)c(Br)c1,.,/,.,.,/,/
Cc1ccc(NS(=O)(=O)c2ccc(NC(=O)CSc3ccc(Cl)cc3)cc2)c(C)c1,.,.,.,9.0,27.8,10.9
O=C(CCCOC(=O)c1ccc(O)cc1O)c1ccc(Br)cc1,.,.,.,11.4,.,10.0
SMILES,ADAM10 inh,V-ATPase pHluor,proKLK7 act,ADAM17 inh,ADAM10 counter,ADAM17 confirm
COc1c(NC=O)c2c(c([N+](=O)[O-])c1OC)C(=O)OC2,.,.,.,8.8,.,.
COC[C@H](NS(=O)(=O)c1ccc(Br)cc1F)[C@@H](O)c1ccccc1,.,.,.,9.8,.,10.1
O=C1NC2(CCCC2)N=C1c1ccc(Cl)cc1,.,.,.,9.6,.,.
Fc1cccc(Nc2nc3ccccc3n3nnnc23)c1,.,.,.,.,/,/
COc1ccc(C(C(=O)N(C)C2CCCC2)N(Cc2ccc(F)cc2)C(=O)c2ccc3ccccc3c2)cc1OC (stereo not given),.,/,.,.,/,/
CCCCc1c(-c2ccccc2OC)ncn1C1CCCCC1,.,/,.,.,/,/
Oc1ccccc1-c1cc(-c2ccccc2Cl)[nH]n1,.,.,.,9.5,23.9,11.8
CN(CCc1ccccc1)C(=O)c1ccc(NC(=O)Cc2ccc(NC(=O)C3CCN(C(=O)C4CCCC4)CC3)cc2)cc1,.,.,.,10.6,.,9.8
COC(=O)C1CCN(C2CN(Cc3cn(Cc4ccc(C(F)(F)F)cc4)nn3)S(=O)(=O)C2)CC1 (stereo not given),.,/,.,.,/,/
N=c1c2c(ncn1Cc1ccco1)Oc1c(ccc3ccccc13)C2c1ccccc1 (stereo not given),.,.,.,9.3,.,.
O=C1c2ccccc2NC2(CCCC2)N1N=C1CCCC1,.,.,.,.,/,/
COc1ccc(-c2nc(NC(=O)C3CC(=O)N(Cc4ccco4)C3)sc2C)cc1 (stereo not given),.,.,.,9.1,.,.
COc1ccc(Oc2cn[nH]c2-c2ccc(O)cc2O)cc1,.,.,.,.,/,/
COC(=O)C1=C(C)N(C)C(=NCc2ccc3c(c2)OCO3)NC1c1ccc(C(F)(F)F)cc1 (stereo not given),.,/,.,.,/,/
O=c1nc2ccc(Cl)cn2c2ccc(S(=O)(=O)N3CCCCC3)cc12,.,.,.,.,/,/
CCOc1ccc(/C=C/C(=O)c2cc(Br)ccc(=O)c2O)cc1,.,.,.,11.0,.,22.4
CCCCN1C[C@H](c2ccc(OC)cc2)[C@@H](CC(=O)Nc2ccc(OC)cc2)C1=O,.,.,.,.,/,/
COC(=O)c1cc2c(c3c4cc(F)ccc4n(S(=O)(=O)c4cccc(C)c4)c13)C(=O)N(c1ccc(OC)cc1)C2,.,/,.,.,/,/
C=CCN1C(=O)[C@@H](CC(=O)NCc2cccc3ccccc23)[C@]2(C(=O)OC)CCCCC=C12,.,/,.,.,/,/
COc1cc2c(cc1OC)CN(CC(=O)Nc1cccc(C)c1)CC2,.,.,.,.,/,/
CCCCN1C[C@H](c2ccc(OC)cc2)[C@@H](CC(=O)Nc2ccc(Br)cc2)C1=O,.,.,.,14.0,.,.
Cc1ccccc1-c1cc2nc(Oc3cccc4ccccc34)n(C)c(=O)c2s1,.,/,.,9.2,.,9.5
CC1(C)Oc2ccc(C(=O)NCCCN3CCCC3)cc2NC1=O,.,/,.,.,/,/
COC(=O)[C@H]1[C@@H](O)[C@@]2(O)c3c(OC)cc(OC)cc3O[C@@]2(c2ccc(OC)cc2)[C@@H]1c1ccc(F)cc1,.,/,.,.,/,/
O=C(O)Cc1csc2ccccc12,.,.,.,10.0,.,.
Cc1ccc(NC(=O)[C@H]2CC(=O)O[C@@H]2c2ccccc2)cc1C,.,/,.,.,/,/
COc1ccc(NS(=O)(=O)c2ccc3nc(COc4ccc(Cl)c(C)c4)[nH]c3c2)cc1,.,.,.,12.8,26.7,18.6
